According to PubChem BioAssay (Tox21):
Results filed as inconclusive are left out. Activity calls are given as the source filed them. Calls follow the shape of the full dose curve.

What was measured:
[1] = molecular target: Acetylcholinesterase (Homo sapiens) (UniProt P22303); assay: Acetylcholinesterase (AChE) small molecule antagonists: colormetric cell-based qHTS assay (AID 1347395); also: nearly all actives have a fitted effect of over 30% in size
Procedure, shortened: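 Colorimetric read-out: DTNB detects thiocholine released when cellular AChE in SH-SY5Y cells hydrolyses acetylthiocholine. Cells attached overnight, received compound for 30 min at 37 C, then substrate mix for 90 min at 37 C.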

[2] = molecular target: Acetylcholinesterase (Homo sapiens) (UniProt P22303); assay: Acetylcholinesterase (AChE) small molecule antagonists: enzyme-based qHTS assay (AID 1347397); conditions: Potency: AChE enzyme activity inhibition; outcome: AChE enzyme activity inhibition; also: nearly all actives have a fitted effect of over 55% in size; also: potency is read from the fitted curve at half-maximal effect
Procedure, shortened: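 Enzyme inhibition was scored from DTNB-detected thiocholine formed by recombinant human AChE acting on acetylthiocholine. The 30 min compound preincubation and 10 min substrate reaction were both run at room temperature, with DMSO as vehicle control.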

[3] = molecular target: Acetylcholinesterase (Homo sapiens) (UniProt P22303); assay: Acetylcholinesterase (AChE) small molecule antagonists: fluorescence cell-based qHTS assay (AID 1347398); conditions: Potency: AChE activity; outcome: AChE activity; also: nearly all actives have a fitted effect of over 50% in size
Procedure, shortened: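 Endogenous acetylcholinesterase of SH-SY5Y neuroblastoma cells is measured in situ. After overnight attachment and 30 min compound exposure, cells receive acetylthiocholine and Thiolite Green; fluorescence is read after 40 min at room temperature.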

[4] = molecular target: Acetylcholinesterase (Homo sapiens) (UniProt P22303); assay: Acetylcholinesterase (AChE) small molecule antagonists: enzyme-based qHTS assay with human liver microsomes (AID 1347399); conditions: Potency: qHTS inhibition; outcome: qHTS inhibition; also: nearly all actives have a fitted effect of over 60% in size
Procedure, shortened: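 Recombinant human AChE (50 mU/mL in the enzyme mix) and human liver microsomes (0.25 mg/mL final) were preincubated with compound and NADPH (0.25 mg/mL final) for 30 min at 37 C. Acetylthiocholine/DTNB was then added; thiocholine was read colorimetrically after 10 min at room temperature.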
% is scaled to controls: 0 for no effect and ±100 for the full control effect.

Acetylcholinesterase (Homo sapiens), sequence (P22303 whole entry, looked up): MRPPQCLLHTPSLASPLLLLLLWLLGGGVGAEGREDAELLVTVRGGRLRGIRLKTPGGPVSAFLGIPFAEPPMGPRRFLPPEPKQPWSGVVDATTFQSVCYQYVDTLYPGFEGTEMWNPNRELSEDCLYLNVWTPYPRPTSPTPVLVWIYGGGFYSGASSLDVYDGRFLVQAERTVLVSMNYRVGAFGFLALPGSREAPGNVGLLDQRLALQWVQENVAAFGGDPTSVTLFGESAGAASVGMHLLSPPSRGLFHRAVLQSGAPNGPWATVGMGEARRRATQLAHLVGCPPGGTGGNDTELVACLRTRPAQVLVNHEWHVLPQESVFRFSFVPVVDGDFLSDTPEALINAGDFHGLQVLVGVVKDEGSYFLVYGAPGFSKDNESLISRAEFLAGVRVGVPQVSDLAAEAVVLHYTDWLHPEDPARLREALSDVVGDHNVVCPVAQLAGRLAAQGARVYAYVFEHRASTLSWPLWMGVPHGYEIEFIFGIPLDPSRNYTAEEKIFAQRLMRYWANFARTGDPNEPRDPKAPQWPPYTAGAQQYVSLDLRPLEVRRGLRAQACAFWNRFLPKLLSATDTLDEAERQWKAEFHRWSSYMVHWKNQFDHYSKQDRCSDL

C[C@]12CC[C@H]3C(=CCc4cc(O)ccc43)[C@@H]1CCC2=O
inactive: Potency [1] | Potency [2] | Potency [3] | Potency [4]

C[C@@H](O)[C@H]1C(=O)N2C(C(=O)O)=C(SCCN=CN)C[C@H]12
inactive: Potency [1] | Potency [2] | Potency [3] | Potency [4]

CCCCCCCC/C=C\CCCCCCCCCCCC(=O)O
inactive: Potency [1] | Potency [2] | Potency [3] | Potency [4]

C[C@@H]1CN(c2c(F)c(F)c3c(=O)c(C(=O)O)cn(C4CC4)c3c2F)C[C@H](C)N1
inactive: activity, negative = inhibition [1] -2.8% [at 23.6 µM] | activity change, negative = inhibition [2] -0.831% [at 23.6 µM] | activity change, negative = inhibition [3] 0.907% [at 23.8 µM] | activity change, negative = inhibition [4] -1.43% [at 23.6 µM]

CC1(C)C(=O)N(Br)C(=O)N1Cl
inactive: Potency [1] | Potency [2] | Potency [3] | Potency [4]

C=C(C)C(=O)OCC
inactive: Potency [1] | Potency [2] | Potency [3] | Potency [4]

COc1cc(C=C2CCC/C(=C\c3ccc(O)c(OC)c3)C2=O)ccc1O
inactive: Potency [1] | Potency [2] | Potency [3] | Potency [4]

Nc1ccccc1O
inactive: Potency [1] | Potency [2] | Potency [3] | Potency [4]

CC(NC(CCc1ccccc1)C(=O)O)C(=O)N1C(=O)N(C)CC1C(=O)O (configuration not stated)
inactive: Potency [1] | Potency [2] | Potency [3] | Potency [4]

O=C(O)c1ccccc1-c1ccc(C(F)(F)F)cc1
inactive: Potency [1] | Potency [2] | Potency [3] | Potency [4]

CC(=O)N(c1onc(C)c1C)S(=O)(=O)c1ccc(N)cc1
inactive: Potency [1] | Potency [2] | Potency [3] | Potency [4]

CCOc1ccc(O)cc1
inactive: Potency [1] | Potency [2] | Potency [3] | Potency [4]

CC(=O)c1ccccc1N
inactive: Potency [1] | Potency [2] | Potency [3] | Potency [4]

CCOC(C)(C)C
inactive: Potency [1] | Potency [2] | Potency [3] | Potency [4]

CNCC(O)c1ccc(O)c(O)c1 (configuration not stated)
inactive: outcome [1] | outcome [2] | outcome [3] | outcome [4]

CCn1nc(Cc2ccccc2)cc1C1CCN(C[C@H]2C[C@H](N(C)[C@@H](C(=O)O)C(C)C)C[C@@H]2c2cccc(F)c2)CC1
inactive: Potency [1] | Potency [2] | Potency [3] | Potency [4]

OCc1ccccn1
inactive: Potency [1] | Potency [2] | Potency [3] | Potency [4]

S=c1[nH][nH]c(=S)s1
inactive: Potency [1] | Potency [2] | Potency [3] | Potency [4]

CNCCS(=O)(=O)O
inactive: Potency [1] | Potency [2] | Potency [3] | Potency [4]

CC(C)(C)C1CCC(=O)CC1
inactive: Potency [1] | Potency [2] | Potency [3] | Potency [4]

CCC(O)CO (configuration not stated)
inactive: Potency [1] | Potency [2] | Potency [3] | Potency [4]

CCCCN(CCCC)C(C(N)=O)c1ccc(OC)cc1 (configuration not stated)
inactive: Potency [1] | Potency [2] | Potency [3] | Potency [4]

CC(C)(c1ccc(Oc2ccc3c(c2)C(=O)OC3=O)cc1)c1ccc(Oc2ccc3c(c2)C(=O)OC3=O)cc1
inactive: Potency [1] | Potency [2] | Potency [3] | Potency [4]

C[N+]1(C)CCCC(OC(=O)C(O)(c2ccccc2)c2ccccc2)C1 (configuration not stated)
inactive: Potency [1] | Potency [2] | Potency [3] | Potency [4]

CCOc1ccc(NS(=O)(=O)c2ccc(N)cc2)nn1
inactive: Potency [1] | Potency [2] | Potency [3] | Potency [4]

CC1=CCCC(C)(C)C12CCC(C)O2 (configuration not stated)
inactive: Potency [1] | Potency [2] | Potency [3] | Potency [4]

CC(=O)NC(=O)c1ccccc1O
inactive: Potency [1] | Potency [2] | Potency [3] | Potency [4]

NC(=O)c1cc[n+](CC2=C(C(=O)[O-])N3C(=O)[C@@H](NC(=O)Cc4cccs4)[C@H]3SC2)cc1
inactive: Potency [1] | Potency [2] | Potency [3] | Potency [4]

CN(C1CCCCC1)S(=O)(=O)c1ccccc1N
inactive: Potency [1] | Potency [2] | Potency [3] | Potency [4]

CCCCCCCC/C=C\CCCCCCCC(=O)N(C)CC(=O)O
active: Potency [2] 63.3 µM
inactive: Potency [1] | Potency [3] | Potency [4]

O=S(=O)(O)c1ccc2c(N=Nc3ccc(S(=O)(=O)O)c4ccccc34)c(O)c(S(=O)(=O)O)cc2c1
inactive: activity, negative = inhibition [1] -0.661% [at 10.5 µM] | activity change, negative = inhibition [2] 1.09% [at 10.5 µM] | activity change, negative = inhibition [3] 5.15% [at 10.5 µM] | activity change, negative = inhibition [4] 1.78% [at 10.5 µM]

NC(=O)c1ncn([C@@H]2O[C@H](CO)[C@@H](O)[C@H]2O)c1N
inactive: Potency [1] | Potency [2] | Potency [3] | Potency [4]

CCC(Cl)C(Cl)C(Cl)CC(Cl)C(Cl)C(C)Cl (configuration not stated)
inactive: Potency [1] | Potency [2] | Potency [3] | Potency [4]

CC1(C)CC(O)CC(C)(C)N1[O]
inactive: Potency [1] | Potency [2] | Potency [3] | Potency [4]

CN1CCN(C(=O)C2CCCCC2)CC1
inactive: Potency [1] | Potency [2] | Potency [3] | Potency [4]

CO[Si](OC)(c1ccccc1)c1ccccc1
inactive: Potency [1] | Potency [2] | Potency [3] | Potency [4]

O=CNc1ccccc1
inactive: Potency [1] | Potency [2] | Potency [3] | Potency [4]

O=CN1CCOCC1
inactive: Potency [1] | Potency [2] | Potency [3] | Potency [4]

c1csc(SSc2cccs2)c1
inactive: Potency [1] | Potency [2] | Potency [3] | Potency [4]

Nc1ccc(F)cc1F
inactive: Potency [1] | Potency [2] | Potency [3] | Potency [4]

O=c1[nH]sc2ccccc12
inactive: Potency [1] | Potency [2] | Potency [3] | Potency [4]

CCOc1cccc(N)c1
inactive: Potency [1] | Potency [2] | Potency [3] | Potency [4]

CCCCCCC(O)CO (configuration not stated)
inactive: Potency [1] | Potency [2] | Potency [3] | Potency [4]
